The AC50 is the concentration giving half of the maximal activity seen.

Where a structure was tested more than once in an assay, its records may differ in their call. Activity calls are given as the source filed them. How the source made its calls: active means hit-call score of the fitted dose curve at least 0.9, where 1 is the maximum; inactive means score below 0.9.

Chain of Caspase-3 (Homo sapiens) (P42574 whole entry, looked up): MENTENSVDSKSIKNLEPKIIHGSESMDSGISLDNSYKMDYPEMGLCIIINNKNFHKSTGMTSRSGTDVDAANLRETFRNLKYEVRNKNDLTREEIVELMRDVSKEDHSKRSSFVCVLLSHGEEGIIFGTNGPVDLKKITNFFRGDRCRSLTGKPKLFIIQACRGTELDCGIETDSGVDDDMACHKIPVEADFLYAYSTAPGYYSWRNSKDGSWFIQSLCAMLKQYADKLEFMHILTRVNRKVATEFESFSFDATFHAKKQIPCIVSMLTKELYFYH

Read-out in this test: Caspase-3 (Homo sapiens) (UniProt P42574)
The test can be described thus: LTEA_HepaRG_CASP3: Life Technologies and Expression Analysis (LTEA) Assay for cysteine-aspartic acid protease (CASP3) using HepaRG (AID 2283477). The note with it: mRNA level, 48 h; actives raise or lower the signal. As to the method:
LTEA_HepaRG is a cell based, multiplexed-readout assay that uses HepaRG, a human liver cell line, with measurements taken at 48 hours after chemical dosing on a 96-well plate.LTEA_HepaRG_CASP3 is one of 102 assay component(s) measured in the LTEA HepaRG cell culture assay. It is a marker of Cell proliferation, survival, death.Data from the assay component LTEA_HepaRG_CASP3 was analyzed into 1 endpoint. This assay endpoint, LTEA_HepaRG_CASP3, was analyzed with bidirectional fitting relative to DMSO as the negative control and baseline of activity. Using a type of inducible reporter, measures of mRNA induction for gain or loss-of-signal activity can be used to understand regulation of transcription factor activity. To generalize the intended target to other relatable targets, this assay endpoint is annotated to the protease intended target family, where the subfamily is cysteine protease.
A total of 1060 chemcials from the ToxCast library were tested in eight-point concentration-response experiments. Cell culture and cytotoxicity assays were conducted at Thermo Fisher Scientific's Custom Services facility (Madison, WI). A single lot of human HepaRG cells (Thermo Fisher Scientific, Frederick, MD) was used for the cell culture experiments. 96-well format collagen type I coated plates of human HepaRG cells were prepared using established methods. Briefly, cryopreserved HepaRG cells were thawed, plated at a density of approximately 100,000 cells/well in HepaRG Thaw, Plate, and General Purpose media (HPRG770, Thermo Fisher Scientific), and incubated for 48 hours. 0.5% DMSO was selected as vehicle control to balance the requisite need of DMSO in HepaRG cultures to maintain differentiation (for example, baseline metabolism, proportions of hepatocytes vs. cholangiocytes), while enabling further hepatic receptor pathway activation (for example, PXR and CAR) in response to chemical exposure. 48 hours after plating, the culture medium was replaced with HepaRG Serum-Free Incudtion Media. Cells were exposed to each test chemical in duplicate and maintained in CO2 incubators for another 48 hours. Chemical plates were thawed to room temperature and 200x concentrations of treatment groups were prepared. 8-point conentration-reponse curves were made with the highest exposure at 100 uM, followed by half-log dilutions, all in 0.5% DMSO. Each test plate contained variouse controls, induction positive controls (1mM phenobarbital), cytotoxicity positive controls ([…] aflatoxin B1), vehicle controls (0.5% DMSO), and total lysis controls (0.5% DMSO). Cell morphology images were taken using an Essen IncuCyte FLR automated microscope, with six 96-well plates imaged in about 24 minutes. Images were captured and exported and JPEG files. Spent culture media was transfered to black-well plates for the LDH assay, and remaining media was sorted at -80 C for later use. Cells were treated with RLT buffer and frozen until shipped for gene expression analysis. Total RNA was isolated from the cell suspension in 75 uL of Buffer RLT (Qiagen, Germantown, MD 20874) by Quintiles/Expression Analysis (Durham, NC) using a custom isolation procedure. Total RNA from each plate well was transferred to a preamplification plate. Fluidigm's 96.96 Dynamic ArrayTM (Fluidigm, Amsterdam, the Netherlands) technology was used for gene expression analyses by quantitative reverse transcription polymerase chain reaction (qRT-PCR, performed by Quintiles/Expression Analysis, Durham, NC)89. Standard TaqManTM Assays (Applied Biosystems/ThermoFisher Scientific, Foster City, CA) were used to assess the expression of 93 genes selected based on their selectivity and sensitivity to important hepatic receptors known to be modulated by environmental chemicals; importance in human hepatocyte functionality; and hepatotoxicity. […]
For the compound `N#Cc1nn(-c2c(Cl)cc(C(F)(F)F)cc2Cl)c(N)c1S(=O)C(F)(F)F` (stereo not given), the outcome was inactive. Still for that read-out and setting: the entry for `Cc1ccc(-c2c(Cl)nc(C#N)n2S(=O)(=O)N(C)C)cc1` is “inactive”; for `CC(C)C1(C)N=C(c2nc3ccccc3cc2C(=O)O)NC1=O` (stereo not given) it is “inactive”.

Consider `CCc1nn(C)c(C(=O)NCc2ccc(C(C)(C)C)cc2)c1Cl`, for which the AC50 is 16.1 µM (active). Regarding `CC1=C(C(=O)Nc2ccccc2)SCCO1`, the compound was classed as inactive. On the same count and under the same terms, the entry for `C=CC1(C)OC(=O)N(c2cc(Cl)cc(Cl)c2)C1=O` (stereo not given) is “inactive”. Consider `CCCN(CCC)c1c([N+](=O)[O-])cc(S(N)(=O)=O)cc1[N+](=O)[O-]`, for which the result was inactive and the AC50 is 79.2 µM (active).

Turning to `CCCCNC(=O)n1c(NC(=O)OC)nc2ccccc21`, the outcome was inactive. On the same count and under the same terms, next, `CCNc1nc(Cl)nc(NC(C)C)n1`: “inactive”; `OC(c1ccc(Cl)cc1)(c1cncnc1)c1ccccc1Cl` (stereo not given): “inactive”; `CC(Oc1ccc(Cl)cc1Cl)C(=O)O` (stereo not given): “inactive”. On the same count and under the same terms, the entry for `COc1ccc(C(c2ccc(OC)cc2)C(Cl)(Cl)Cl)cc1` is “inactive”.

With `COC(=O)N(OC)c1ccccc1COc1ccn(-c2ccc(Cl)cc2)n1`, the AC50 was 79.5 µM (active). `CS/C(C)=N/OC(=O)N(C)SN(C)C(=O)O/N=C(\C)SC`: the compound was called inactive. Same read-out and setting: next, `O=C(O)COc1nc(Cl)c(Cl)cc1Cl`: “inactive”. Take `COC(=O)C(C)Oc1ccc(Oc2ccc(Cl)cc2Cl)cc1` (stereo not given): the result was inactive. Same read-out and setting: the entry for `CCCC1COC(Cn2cncn2)(c2ccc(Cl)cc2Cl)O1` (stereo not given) is “inactive”. Still for that read-out and setting: the entry for `CCOP(=S)(OCC)SCn1c(=O)oc2cc(Cl)ccc21` is “inactive”.

As for `CC1COC(Cn2cncn2)(c2ccc(Oc3ccc(Cl)cc3)cc2Cl)O1` (stereo not given), the result was inactive. Consider `CCOC(=O)CC(SP(=S)(OC)OC)C(=O)OCC` (stereo not given), for which the compound was called inactive. Consider `CCNc1nc(Cl)nc(NCC)n1`, for which the compound was called inactive. Same read-out and setting: next, `CCCCOC(=O)c1ccccc1C(=O)OCCCC`: “inactive”; `CCON=C(CC)C1=C(O)CC(c2c(C)cc(C)cc2C)CC1=O` (stereo not given): “inactive”.

As to `CO/C=C(/C(=O)OC)c1ccccc1Oc1cc(Oc2ccccc2C#N)ncn1`, the result was inactive. Still for that read-out and setting: the entry for `C=CCC1=C(C)[C@@H](OC(=O)[C@@H]2[C@@H](C=C(C)C)C2(C)C)CC1=O` is “inactive”. Consider `Cc1cc(Cl)ccc1OCC(=O)O`, for which the compound was classed as inactive. On to `CON(C)C(=O)Nc1ccc(Cl)c(Cl)c1`, for which the compound was called inactive. On the same count and under the same terms, next, `CCCCC(CC)COC(=O)c1ccccc1C(=O)OCC(CC)CCCC` (stereo not given): “inactive”.

For the compound `CC(C)(C)c1ccc(CSc2cnn(C(C)(C)C)c(=O)c2Cl)cc1`, the compound was classed as inactive.

Consider `C#CCOS(=O)OC1CCCCC1Oc1ccc(C(C)(C)C)cc1` (stereo not given), for which the half-maximal activity concentration (AC50) is 29 µM (active). `C=CCC1=C(C)C(OC(=O)C2C(C=C(C)C)C2(C)C)CC1=O` (stereo not given): the compound was called inactive.

`CNC(=S)S`: the compound was called inactive.

On to `COc1cnc(OC)n2nc(NS(=O)(=O)c3c(OCC(F)F)cccc3C(F)(F)F)nc12`, for which the result was inactive. Regarding `CCCCNC(=O)OCC#CI`, the compound was classed as inactive. Same read-out and setting: next, `CC(C)Oc1cc(-n2nc(C(C)(C)C)oc2=O)c(Cl)cc1Cl`: “inactive”; `COc1nc(NC(C)C)nc(NC(C)C)n1`: “inactive”. On the same count and under the same terms, next, `CCOC(=O)C(Cl)Cc1cc(-n2nc(C)n(C(F)F)c2=O)c(F)cc1Cl` (stereo not given): “inactive”.

Consider `COP(=S)(OC)Oc1nc(Cl)c(Cl)cc1Cl`, for which the compound was classed as inactive. On the same count and under the same terms, the entry for `CCOc1cc(Oc2ccc(C(F)(F)F)cc2Cl)ccc1[N+](=O)[O-]` is “inactive”.

Values taken from PubChem BioAssay (EPA / NIEHS).
